Sfp inh – qHTS Assay for Inhibitors of Bacillus subtilis Sfp phosphopantetheinyl transferase (PPTase) | 4'-phosphopantetheinyl transferase ffp (Bacillus subtilis), Q9F4F7 | Biochemical Sfp PPTase activity, qHTS | Potency, µM, without a hit: largest response in the series, negative = inhibition, actives largely listed as inhibitors | hit rate 3.5% among 310,000 | AID 1490, 2009;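 note: the enzyme is Sfp with the accession as filed and its product quenches rhodamine fluorescence; 0% = enzyme reaction without inhibitor and -100% = no enzyme wells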
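Sfp 15 nM + cpd, 15 min RT; start w/ rhodamine-CoA 5 uM, BHQ-2-YbbR 12.5 uM (final); 50 mM Hepes pH 7.6, 10 mM MgCl2, 0.01% NP-40, 0.01% BSA; read 525/598 nm at 0 and 30 min.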
HP1b binding inh – HTS for Inhibitors of HP1-beta Chromodomain Interactions with Methylated Histone Tails; AlphaScreen HP1-beta / biotin-H3K9me3 peptide binding; Potency, µM (highest dose often 114 µM), for inactives: top-dose activity change, negative = inhibition, most hits filed as inhibitors; hit rate 0.56% among 390,000; AID 540317, 2011; Chromobox protein homolog 1 (Homo sapiens), P83916; note: nearly all actives have a fitted effect of over 70% in size
Target sequence (P83916 whole entry, looked up): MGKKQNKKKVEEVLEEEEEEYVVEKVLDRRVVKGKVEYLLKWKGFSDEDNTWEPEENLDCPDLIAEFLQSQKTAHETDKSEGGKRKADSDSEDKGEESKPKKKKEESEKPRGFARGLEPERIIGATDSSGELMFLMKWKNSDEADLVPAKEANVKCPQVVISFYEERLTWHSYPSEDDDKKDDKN
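Compound inhibition of the preformed complex between 50 nM HP1-beta and 50 nM biotinylated H3K9me3 peptide was read by AlphaScreen. Buffer was PBS pH 7.4 with 0.01% Tween-20. Incubations ran 30 min at room temperature, with 10 ug/mL donor/acceptor beads.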
JMJD2A Tudor inh – qHTS Assay for Inhibitors of JMJD2A-Tudor Domain; Potency, µM (titrated, usually from 114 µM), for inactives: top-dose activity change, negative = inhibition, most hits filed as inhibitors; AID 504339, 2011; Lysine-specific demethylase 4A (Homo sapiens), O75164; AlphaScreen JMJD2A-Tudor / H3K4me3 peptide binding; hit rate 4.4% among 390,000; note: % is set by controls: 0 for no effect and ±100 for the full control effect; nearly all actives have a fitted effect of over 50% in size
PLK1 PBD inh – qHTS for Inhibitors of PLK1-PDB (polo-like kinase 1 - polo-box domain): Primary Screen | Serine/threonine-protein kinase PLK1 (Homo sapiens), P53350 | Plk1 PBD binding of FITC phosphopeptide, fluorescence polarization | Potency, µM, inactives show max response, negative = inhibition, most hits filed as inhibitors | hit rate 2.8% among 360,000 | AID 720504, 2013; note: series mostly up to about 57 µM; % is set by controls: 0 for no effect and ±100 for the full control effect; nearly all actives have a fitted effect of over 65% in size
BAZ2B block – qHTS Assay for Inhibitors of BAZ2B. Bromodomain adjacent to zinc finger domain protein 2B (Homo sapiens), Q9UIF8. AlphaScreen BAZ2B-H3K14Ac peptide displacement. Potency, µM (highest dose often 114 µM), for the others: at the top dose activity change, negative = inhibition, usual class: inhibitors. hit rate 4.4% among 360,000; note: % is set by controls: 0 for no effect and ±100 for the full control effect; nearly all actives have a fitted effect of over 60% in size
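In this displacement format the biotinylated H3(5-23) peptide acetylated at Lys14 serves as ligand at 50 nM, with BAZ2B at 50 nM in PBS pH 7.4 containing 0.01% Tween-20. Donor and acceptor beads are 10 ug/mL final.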
G9a inh – qHTS Assay for Inhibitors of Histone Lysine Methyltransferase G9a. hit rate 8.8% among 350,000. Potency, µM (series often up to 102 µM), without a hit: at the highest dose activity, negative = inhibition, hits mostly inhibitors. G9a H3K9 monomethylation, AlphaScreen, 2 h. Histone-lysine N-methyltransferase EHMT2 (Homo sapiens), Q96KQ7; note: % is set by controls: 0 for no effect and ±100 for the full control effect; nearly all actives have a fitted effect of over 75% in size
Target sequence (Q96KQ7 913-1193 limits assumed): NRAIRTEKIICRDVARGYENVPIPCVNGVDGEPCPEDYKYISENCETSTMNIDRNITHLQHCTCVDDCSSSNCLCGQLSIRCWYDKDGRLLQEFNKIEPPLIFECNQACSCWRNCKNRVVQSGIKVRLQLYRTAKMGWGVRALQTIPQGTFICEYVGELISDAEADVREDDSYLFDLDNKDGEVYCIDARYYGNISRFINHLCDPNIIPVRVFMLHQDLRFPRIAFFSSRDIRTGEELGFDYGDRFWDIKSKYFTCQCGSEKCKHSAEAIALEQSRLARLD
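AlphaScreen detection with an anti-monomethyl H3K9 antibody quantified product after a 2 h room-temperature reaction containing 500 nM biotinylated H3K9 peptide, 20 µM SAM and 20 nM enzyme, which had been preincubated 15 min with compound.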
Active calls of the source: *; [ ] = remark or other dose. Sampled rows, rich in hits. Any-hit rate of the full collection: about 12%. Calls come from the whole dose curve; as a rule, active = well fitted curve in the direction sought with a large enough effect; inconclusive = small, poorly fitted or top-dose-only effect, or another doubt; inactive = no such curve, though single readings can be large; an effect the other way counts as inactive or inconclusive. Potency is the fitted concentration of half-maximal effect.

What do the screens show for `Cc1ccc(C(=O)Nc2nnc(-c3ccncc3)o2)cc1`?
Sfp inh: 5.3%; HP1b binding inh: 50.5%; JMJD2A Tudor inh: -14.1%; PLK1 PBD inh: 1.0%; BAZ2B block: 56.2µM*; G9a inh: 1.9%

Results for CC1CCN(C(=O)Cn2c(=O)n(Cc3ccco3)c(=O)c3sccc32)CC1 ?
Sfp inh: 7.0%; HP1b binding inh: 18.3%; JMJD2A Tudor inh: -4.5%; PLK1 PBD inh: -4.1%; BAZ2B block: -22.0%; G9a inh: -0.4%

How did Cc1cc(C)n2nnnc2n1 do in these assays?
Sfp inh: 8.7%; HP1b binding inh: -1.3%; JMJD2A Tudor inh: -15.5%; PLK1 PBD inh: -2.9%; BAZ2B block: -1.3%; G9a inh: -27.9%

How did Cc1cccn2c(=O)c3cc(C(=O)NCc4ccccc4Cl)sc3nc12 do in these assays?
HP1b binding inh: 27.8%; JMJD2A Tudor inh: -11.3%; BAZ2B block: 11.0%; G9a inh: 2.5%[59 µM]

Results for COc1ccc(C2CC(=O)Oc3c(C(CCN4CCCCC4)c4ccc(N(C)C)cc4)c(OC)cc(OC)c32)cc1 (stereo not given) ?
Sfp inh: -10.3%; HP1b binding inh: inconclusive; JMJD2A Tudor inh: 15.8µM*; PLK1 PBD inh: 5.6%; BAZ2B block: 22.4µM*; G9a inh: -105.3%[59 µM]

What do the screens show for `COC(=O)C1=C(CSc2nncn2C)NC(=O)NC1c1cc(C)ccc1C` (stereo not given)?
Sfp inh: -26.8%; HP1b binding inh: 34.7%; JMJD2A Tudor inh: -13.3%; PLK1 PBD inh: -6.9%; BAZ2B block: 9.8%; G9a inh: 22.4µM*

What do the screens show for `CC1(C)C2CCC1(C)C(OC(=O)C[n+]1ccccc1)C2` (stereo not given)?
Sfp inh: 14.2%; HP1b binding inh: 0.7%; JMJD2A Tudor inh: -11.8%[11.4 µM]; PLK1 PBD inh: 18.9µM*; BAZ2B block: 2.3%; G9a inh: -47.2%

How did CCCn1c(=S)[nH]c2cc(Cl)ccc21 do in these assays?
Sfp inh: 10.1%; HP1b binding inh: 2.7%; JMJD2A Tudor inh: -22.8%[11.4 µM]; PLK1 PBD inh: 15µM*; BAZ2B block: -5.1%; G9a inh: inconclusive

How did COc1ccc(OC)c(C2=NS(=O)(=O)N(C)C(C(=O)Nc3ccc(C(C)=O)cc3)=C2)c1 do in these assays?
Sfp inh: 10.5%; HP1b binding inh: -14.9%; JMJD2A Tudor inh: inconclusive; PLK1 PBD inh: 29.9µM*; BAZ2B block: -14.7%; G9a inh: -24.3%

What do the screens show for `CN(C(=O)CC1C(=O)NCCN1Cc1c(F)cccc1Cl)C1CCOCC1` (stereo not given)?
Sfp inh: 4.2%; HP1b binding inh: 85.3%; JMJD2A Tudor inh: -4.2%; PLK1 PBD inh: -27.1%; BAZ2B block: -0.1%; G9a inh: 44.7µM*

Results for COc1cc(O)c(C(CCN2CCCC2)c2ccc(N(C)C)cc2)c(OC)c1 (stereo not given) ?
Sfp inh: -21.9%; HP1b binding inh: inconclusive; JMJD2A Tudor inh: 22.4µM*; PLK1 PBD inh: -8.7%; BAZ2B block: 35.5µM*; G9a inh: inconclusive

What do the screens show for `OC(c1ccccn1)(c1ccccn1)c1ccccn1`?
Sfp inh: inconclusive; HP1b binding inh: 36.8%; JMJD2A Tudor inh: 56.2µM*; PLK1 PBD inh: 3.5%; BAZ2B block: 22.4µM*; G9a inh: -6.9%[59 µM]

Results for CC(C)C[C@H](NC(=O)[C@H](CC(C)C)NC(=O)[C@@H](Cc1c[nH]c2ccccc12)NC(=O)[C@H](Cc1ccccc1)NC(=O)[C@@H](Cc1c[nH]c2ccccc12)NC(=O)[C@H](CCC(N)=O)NC(=O)[C@H](CCC(N)=O)NC(=O)[C@@H]1CCCN1C(=O)[C@H](CCCCN)NC(=O)[C@@H]1CCCN1C(=O)[C@@H](CCCNC(=N)N)NC(=O)[C@@H]1CCCN1C(=O)CNC(=O)[C@H](CC(C)C)NC(=O)[C@H](CC(C)C)NC(=O)[C@H](Cc1ccc(O)cc1)NC(=O)CNC(=O)[C@H](C)NC(=O)[C@H](CO)NC(=O)[C@H](CC(N)=O)NC(=O)[C@H](CC(C)C)NC(=O)[C@@H](NC(=O)[C@H](Cc1c[nH]c2ccccc12)NC(=O)CN)[C@@H](C)O)C(N)=O ?
Sfp inh: -27.4%

Results for CCc1nnc2c(N(C)S(=O)(=O)c3ccc(C)cc3)nc3ccccc3n12 ?
Sfp inh: 24.6%; HP1b binding inh: 41.3%; JMJD2A Tudor inh: -9.7%; PLK1 PBD inh: -0.9%; BAZ2B block: -3.2%; G9a inh: -12.7%

What do the screens show for `COc1ccc(C(=O)Nc2ccc(Nc3ccccc3)cc2)cc1[N+](=O)[O-]`?
Sfp inh: 12.2%; HP1b binding inh: inconclusive; JMJD2A Tudor inh: 35.5µM*; PLK1 PBD inh: -10.6%; BAZ2B block: inconclusive; G9a inh: inconclusive

How did CN(C(=O)CSc1nnc(-c2c[nH]c3ccccc23)n1C1CC1)C1CCS(=O)(=O)C1 (stereo not given) do in these assays?
HP1b binding inh: 22.2%; JMJD2A Tudor inh: -13.8%; PLK1 PBD inh: 0.8%; BAZ2B block: 7.5%; G9a inh: 19.8%[59 µM]

What do the screens show for `COc1ccc(-c2cn3nc(N4CCCC(C(=O)NCc5ccccc5OC)C4)sc3n2)cc1` (stereo not given)?
HP1b binding inh: 6.2%; JMJD2A Tudor inh: -16.8%; BAZ2B block: -7.6%; G9a inh: -37.1%[59 µM]

What do the screens show for `COc1cccc(Nc2nc3ccc(OC)cc3s2)c1`?
Sfp inh: -7.4%; HP1b binding inh: 2.8%; JMJD2A Tudor inh: -18.5%; PLK1 PBD inh: 3.6%; BAZ2B block: -17.9%; G9a inh: inconclusive

What do the screens show for `Cc1cc(O)cc(O)c1C(=O)OC1(C)C(=O)C=C2C=C(/C=C/CO)OC=C2C1=O` (stereo not given)?
Sfp inh: -8.7%

How did CC1CCN(C(=O)Cn2cc(SCc3cccc(F)c3)c3ccccc32)CC1 do in these assays?
HP1b binding inh: 37.6%; JMJD2A Tudor inh: 23.8%; BAZ2B block: 1.8%; G9a inh: 7.4%[59 µM]

Results for OC[C@@H](O)C(O)[C@H](O)[C@H](O)CO (stereo not given in full) ?
Sfp inh: 12.4%

How did COc1cccc(SCc2noc(C(=O)NCCC(C)C)c2C(=O)NCCC(C)C)c1 do in these assays?
HP1b binding inh: 59.6%; JMJD2A Tudor inh: 27.6%; PLK1 PBD inh: 1.6%

What do the screens show for `COc1cc(C)c(NC(=O)C(=S)NCCc2ccccc2)cc1C`?
Sfp inh: 15.8µM*; HP1b binding inh: inconclusive; JMJD2A Tudor inh: -30.8%; PLK1 PBD inh: 11.9µM*; BAZ2B block: -34.5%; G9a inh: inconclusive

How did CCNc1ncc2nc(-c3cccs3)c(=O)n(Cc3ccc(F)cc3)c2n1 do in these assays?
Sfp inh: 15.1%; G9a inh: -3.3%[0.501 µM]

Results for Cc1ccc(CNC(=O)CO/N=C/c2ccc3c(c2)OCO3)cc1 ?
Sfp inh: -9.0%; HP1b binding inh: -3.3%; JMJD2A Tudor inh: -21.0%; PLK1 PBD inh: 26.7µM*; BAZ2B block: 7.2%; G9a inh: 21.4%[59 µM]

How did COc1ccc2c(CNC3CCC(C)CC3)c(C(=O)O)n(Cc3ccccc3)c2c1 (stereo not given) do in these assays?
HP1b binding inh: 17.7%; JMJD2A Tudor inh: -15.8%; BAZ2B block: inconclusive; G9a inh: -29.5%[59 µM]

What do the screens show for `O=C(CCN1C(=O)/C(=C\c2ccccc2Cl)SC1=S)Nc1cccnc1`?
Sfp inh: 10.3%; HP1b binding inh: -20.3%; JMJD2A Tudor inh: inconclusive; PLK1 PBD inh: -10.9%; BAZ2B block: inconclusive; G9a inh: 33.1%

Screening data deposited in PubChem BioAssay by National Center for Advancing Translational Sciences (NCATS).
